# Laboratory results published in PubChem BioAssay (EPA / NIEHS).
# Active and inactive are the calls of the source. Rule for the calls: active = hit-call score of the fitted dose curve at least 0.9, where 1 is the maximum; inactive = score below 0.9.
# Legend:
# Details in all cases: mRNA level, 48 h; actives raise or lower the signal
# [1] = read-out: ATP-citrate lyase (ACLY), ACLY (gene 47); assay: LTEA_HepaRG_ACLY: Life Technologies and Expression Analysis (LTEA) Assay for ATP-citrate lyase (ACLY) using HepaRG (AID 2283466)
# In short: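 qRT-PCR readout of ACLY transcript after 48 h chemical treatment of HepaRG cells; expression normalized to three housekeeping genes. Eight-point half-log series, highest 100 uM, 0.5% DMSO vehicle. Gain or loss fitted against DMSO baseline.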
# [2] = read-out: Peroxisomal acyl-coenzyme A oxidase 1 (ACOX1) gene, ACOX1 (gene 51); assay: LTEA_HepaRG_ACOX1: Life Technologies and Expression Analysis (LTEA) Assay for Peroxisomal acyl-coenzyme A oxidase 1 (ACOX1) gene using HepaRG (AID 2283467)
# In short: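 HepaRG, 48 h chemical exposure, 8-pt half-log series from 100 uM top, 0.5% DMSO vehicle, duplicates. Readout: ACOX1 mRNA by Fluidigm qRT-PCR, housekeeping-normalized; bidirectional fit vs DMSO baseline.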
# [3] = read-out: Alkaline Phosphatase, Placental (ALPP) gene, ALPP (gene 250); assay: LTEA_HepaRG_ALPP: Life Technologies and Expression Analysis (LTEA) Assay for Alkaline Phosphatase, Placental (ALPP) gene using HepaRG (AID 2283468);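 for AC50: differentiated human HepaRG liver cells in serum-free induction medium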
# In short: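 qRT-PCR readout of ALPP mRNA (Fluidigm TaqMan), normalized to ACTB/GAPDH/POLR2A, after 48 h chemical exposure of HepaRG cells; 8-point half-log series, top 100 uM, 0.5% DMSO vehicle. Bidirectional curve fit versus DMSO baseline.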
# [4] = read-out: Bcl-2 (BAD) gene, BAD (gene 572); assay: LTEA_HepaRG_BAD: Life Technologies and Expression Analysis (LTEA) Assay for Bcl-2 (BAD) gene using HepaRG (AID 2283469)
# In short: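 HepaRG, 48 h exposure, 8-pt half-log curve from 100 uM in 0.5% DMSO, duplicates. Readout: TaqMan qRT-PCR for BAD mRNA, housekeeping-normalised (ACTB/GAPDH/POLR2A); gain or loss fitted against DMSO baseline.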
# [5] = read-out: adenosine kinase (ADK) gene, ADK (gene 132); assay: LTEA_HepaRG_ADK: Life Technologies and Expression Analysis (LTEA) Assay for adenosine kinase (ADK) gene using HepaRG (AID 2283471)
# In short: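 Read-out is ADK transcript level measured by qRT-PCR and normalised to three housekeeping genes. Cells are human HepaRG, dosed for 48 h at up to 100 uM in 0.5% DMSO. Gain or loss of signal is fitted against DMSO controls.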
# [6] = read-out: Alpha-fetoprotein (AFP) gene, AFP (gene 174); assay: LTEA_HepaRG_AFP: Life Technologies and Expression Analysis (LTEA) Assay for Alpha-fetoprotein (AFP) gene using HepaRG (AID 2283472)
# In short: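 qRT-PCR (Fluidigm TaqMan) readout of AFP transcript, normalized to three housekeeping genes, fitted bidirectionally against 0.5% DMSO baseline. HepaRG cells received chemicals for 48 h in serum-free induction medium, top concentration 100 uM, half-log steps.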
# BCL2L11 (gene 10018) = assay: LTEA_HepaRG_BCL2L11: Life Technologies and Expression Analysis (LTEA) Assay for Bcl-2 (BCL2L11) gene using HepaRG (AID 2283473)
# In short: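 HepaRG, 48 h exposure, 8-pt half-log series from 100 uM in 0.5% DMSO, duplicates; qRT-PCR (Fluidigm TaqMan) for BCL2L11, housekeeping-normalized; bidirectional curve fit relative to DMSO baseline.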
# [7] = read-out: Apolipoprotein A-V (APOA5) gene, APOA5 (gene 116519); assay: LTEA_HepaRG_APOA5: Life Technologies and Expression Analysis (LTEA) Assay for Apolipoprotein A-V (APOA5) gene using HepaRG (AID 2283474)
# In short: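 HepaRG, 48 h chemical exposure in serum-free induction medium, 8-pt half-log series (top 100 uM), 0.5% DMSO vehicle, duplicates. Readout: APOA5 mRNA by qRT-PCR, housekeeping-normalized; bidirectional fit vs DMSO baseline.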
# [8] = read-out: Apoptosis regulator Bcl-2 (Homo sapiens) (UniProt P10415); assay: LTEA_HepaRG_BCL2: Life Technologies and Expression Analysis (LTEA) Assay for Bcl-2 gene using HepaRG (AID 2283475)
# In short: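 qRT-PCR read-out (Fluidigm TaqMan) of BCL2 transcript, normalised to three housekeeping genes, after 48 h chemical exposure of HepaRG cells; 8-point half-log series, top 100 uM, 0.5% DMSO vehicle. Gain or loss of signal fitted relative to DMSO baseline.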
# [9] = read-out: Bcl-2 (BAX) gene, BAX (gene 581); assay: LTEA_HepaRG_BAX: Life Technologies and Expression Analysis (LTEA) Assay for Bcl-2 (BAX) gene using HepaRG (AID 2283470)
# In short: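 qRT-PCR read-out of BAX mRNA, normalized to three housekeeping genes, after 48 h chemical exposure of human HepaRG cells in serum-free induction medium; eight-point half-log series, top 100 uM, 0.5% DMSO vehicle; bidirectional fit versus DMSO.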
# Apoptosis regulator Bcl-2 (Homo sapiens), sequence (P10415 whole entry, looked up): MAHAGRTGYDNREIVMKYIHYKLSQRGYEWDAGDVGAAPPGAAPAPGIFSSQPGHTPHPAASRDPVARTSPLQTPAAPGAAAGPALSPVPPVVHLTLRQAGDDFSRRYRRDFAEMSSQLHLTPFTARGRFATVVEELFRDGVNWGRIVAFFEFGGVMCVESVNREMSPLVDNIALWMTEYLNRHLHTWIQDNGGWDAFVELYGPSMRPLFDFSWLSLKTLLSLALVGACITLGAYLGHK
smiles,measurement,setting,value
C#CCOC(=O)[C@@H](C)Oc1ccc(Oc2ncc(Cl)cc2F)cc1,outcome,[1],inactive
same,outcome,[2],inactive
same,outcome,[3],inactive
same,outcome,[4],inactive
same,outcome,[5],inactive
same,outcome,[6],inactive
same,outcome,BCL2L11 (gene 10018),inactive
same,outcome,[7],inactive
same,outcome,[8],inactive
CCCCC(CC)COC(=O)c1ccccc1C(=O)O (configuration not stated),outcome,[1],inactive
same,outcome,[2],inactive
same,outcome,[3],inactive
same,outcome,[4],inactive
same,outcome,[5],inactive
same,outcome,[6],inactive
same,outcome,BCL2L11 (gene 10018),inactive
same,outcome,[7],inactive
same,outcome,[8],inactive
N#CSCSc1nc2ccccc2s1,outcome,[1],inactive
same,outcome,[2],inactive
same,AC50,[3],40.3 µM (active)
same,outcome,[4],inactive
same,outcome,[5],inactive
same,outcome,[6],inactive
same,outcome,BCL2L11 (gene 10018),inactive
same,outcome,[7],inactive
same,outcome,[8],inactive
CCOC(=O)COc1cc(-n2ncc(C(F)(F)F)c(C)c2=O)c(F)cc1Cl,outcome,[1],inactive
same,outcome,[2],inactive
same,outcome,[3],inactive
same,outcome,[4],inactive
same,outcome,[5],inactive
same,outcome,[6],inactive
same,outcome,BCL2L11 (gene 10018),inactive
same,outcome,[7],inactive
same,outcome,[8],inactive
COC(=O)CSc1cc(N=c2sc(=O)n3n2CCCC3)c(F)cc1Cl,outcome,[1],inactive
same,outcome,[2],inactive
same,outcome,[3],inactive
same,outcome,[4],inactive
same,outcome,[5],inactive
same,outcome,[6],inactive
same,outcome,BCL2L11 (gene 10018),inactive
same,outcome,[7],inactive
same,outcome,[8],inactive
COc1c(Cl)ccc(Cl)c1C(=O)O,outcome,[1],inactive
same,outcome,[2],inactive
same,outcome,[3],inactive
same,outcome,[4],inactive
same,outcome,[5],inactive
same,outcome,[6],inactive
same,outcome,BCL2L11 (gene 10018),inactive
same,outcome,[7],inactive
same,outcome,[8],inactive
C#C[C@]1(O)CC[C@H]2[C@@H]3CCC4=CC(=O)CC[C@@H]4[C@H]3CC[C@@]21CC,outcome,[1],inactive
same,outcome,[2],inactive
same,outcome,[3],inactive
same,outcome,[4],inactive
same,outcome,[5],inactive
same,outcome,[6],inactive
same,outcome,BCL2L11 (gene 10018),inactive
same,outcome,[7],inactive
same,outcome,[8],inactive
CCCCOCCOCCOCc1cc2c(cc1CCC)OCO2,outcome,[1],inactive
same,outcome,[2],inactive
same,outcome,[3],inactive
same,outcome,[4],inactive
same,outcome,[5],inactive
same,AC50,[6],33.3 µM (active)
same,outcome,BCL2L11 (gene 10018),inactive
same,outcome,[7],inactive
same,outcome,[8],inactive
C[C@]12CC[C@@H]3c4ccc(O)cc4C[C@@H](CCCCCCCCCS(=O)CCCC(F)(F)C(F)(F)F)[C@H]3[C@@H]1CC[C@@H]2O (some centres not stated),outcome,[1],inactive
same,AC50,[2],21.1 µM (active)
same,outcome,[3],inactive
same,AC50,[4],0.045 µM (active)
same,outcome,[5],inactive
same,AC50,[6],33.1 µM (active)
same,AC50,BCL2L11 (gene 10018),0.0755 µM (active)
same,AC50,[7],50 µM (active)
same,AC50,[8],0.0469 µM (active)
O=C(Nc1ccc([N+](=O)[O-])cc1Cl)c1cc(Cl)ccc1O,AC50,[1],3.76 µM (active)
same,AC50,[2],3.17 µM (active)
same,AC50,[3],15.9 µM (active)
same,AC50,[4],3.89 µM (active)
same,AC50,[5],3.07 µM (active)
same,AC50,[6],20.4 µM (active)
same,AC50,[7],4.26 µM (active)
same,AC50,[8],3.54 µM (active)
CCC(C)OC(=O)N1CCCCC1CCO (configuration not stated),outcome,[1],inactive
same,outcome,[2],inactive
same,outcome,[3],inactive
same,outcome,[4],inactive
same,outcome,[5],inactive
same,outcome,[6],inactive
same,outcome,BCL2L11 (gene 10018),inactive
same,outcome,[7],inactive
same,outcome,[8],inactive
CC(C)CCCCCCc1ccc(O)cc1,outcome,[2],inactive
same,outcome,[3],inactive
same,outcome,[4],inactive
same,outcome,[9],inactive
same,outcome,[5],inactive
same,outcome,[6],inactive
same,outcome,BCL2L11 (gene 10018),inactive
same,outcome,[7],inactive
same,outcome,[8],inactive
CCCCOC(=O)[C@@H](C)Oc1ccc(Oc2ccc(C(F)(F)F)cn2)cc1,outcome,[1],inactive
same,outcome,[2],inactive
same,outcome,[3],inactive
same,outcome,[4],inactive
same,outcome,[5],inactive
same,outcome,[6],inactive
same,outcome,BCL2L11 (gene 10018),inactive
same,outcome,[7],inactive
same,outcome,[8],inactive
CCOC(=O)c1ccc(O)cc1,outcome,[1],inactive
same,outcome,[2],inactive
same,outcome,[3],inactive
same,outcome,[4],inactive
same,outcome,[5],inactive
same,outcome,[6],inactive
same,outcome,BCL2L11 (gene 10018),inactive
same,outcome,[7],inactive
same,outcome,[8],inactive
c1ccc2[nH]c(-c3cscn3)nc2c1,outcome,[1],inactive
same,outcome,[2],inactive
same,outcome,[3],inactive
same,outcome,[4],inactive
same,outcome,[5],inactive
same,outcome,[6],inactive
same,outcome,BCL2L11 (gene 10018),inactive
same,outcome,[7],inactive
same,outcome,[8],inactive
O=C(c1ccc(O)cc1O)c1ccc(O)cc1O,outcome,[1],inactive
same,outcome,[2],inactive
same,outcome,[3],inactive
same,outcome,[4],inactive
same,outcome,[5],inactive
same,outcome,[6],inactive
same,outcome,BCL2L11 (gene 10018),inactive
same,outcome,[7],inactive
same,outcome,[8],inactive
CCOC(=O)C(C)Oc1ccc(Oc2cnc3cc(Cl)ccc3n2)cc1 (configuration not stated),outcome,[1],inactive
same,outcome,[2],inactive
same,outcome,[3],inactive
same,outcome,[4],inactive
same,outcome,[5],inactive
same,outcome,[6],inactive
same,outcome,BCL2L11 (gene 10018),inactive
same,outcome,[7],inactive
same,outcome,[8],inactive
CCCCOC(=O)C(C)Oc1ccc(Oc2ccc(C(F)(F)F)cn2)cc1 (configuration not stated),outcome,[1],inactive
same,outcome,[2],inactive
same,outcome,[3],inactive
same,outcome,[4],inactive
same,outcome,[5],inactive
same,outcome,[6],inactive
same,outcome,BCL2L11 (gene 10018),inactive
same,outcome,[7],inactive
same,outcome,[8],inactive
CCN(Cc1c(F)cccc1Cl)c1c([N+](=O)[O-])cc(C(F)(F)F)cc1[N+](=O)[O-],outcome,[1],inactive
same,outcome,[2],inactive
same,outcome,[3],inactive
same,outcome,[4],inactive
same,outcome,[5],inactive
same,AC50,[6],50 µM (active)
same,outcome,BCL2L11 (gene 10018),inactive
same,AC50,[7],26.7 µM (active)
same,outcome,[8],inactive
CCCN(CCC)C(=O)SCC,outcome,[1],inactive
same,outcome,[2],inactive
same,outcome,[3],inactive
same,outcome,[4],inactive
same,outcome,[5],inactive
same,outcome,[6],inactive
same,outcome,BCL2L11 (gene 10018),inactive
same,outcome,[7],inactive
same,outcome,[8],inactive
CC(=O)[C@H]1CC[C@H]2[C@@H]3CCC4=CC(=O)CC[C@]4(C)[C@H]3CC[C@]12C,AC50,[1],83.2 µM (active)
same,AC50,[2],75.8 µM (active)
same,AC50,[3],30 µM (active)
same,outcome,[4],inactive
same,AC50,[5],88.7 µM (active)
same,AC50,[6],24.4 µM (active)
same,AC50,BCL2L11 (gene 10018),12.8 µM (active)
same,AC50,[7],34 µM (active)
same,AC50,[8],23 µM (active)
C[C@]12C[C@H](O)[C@H]3[C@@H](CCC4=CC(=O)CC[C@@]43C)[C@@H]1CC[C@@H]2C(=O)CO,outcome,[1],inactive
same,outcome,[2],inactive
same,outcome,[3],inactive
same,outcome,[4],inactive
same,outcome,[5],inactive
same,outcome,[6],inactive
same,outcome,BCL2L11 (gene 10018),inactive
same,outcome,[7],inactive
same,outcome,[8],inactive
CCSC(=O)N(CC(C)C)CC(C)C,outcome,[1],inactive
same,outcome,[2],inactive
same,outcome,[3],inactive
same,outcome,[4],inactive
same,outcome,[5],inactive
same,outcome,[6],inactive
same,outcome,BCL2L11 (gene 10018),inactive
same,outcome,[7],inactive
same,outcome,[8],inactive
S=C([S-])NCCNC(=S)[S-].[Mn+2],AC50,[1],0.871 µM (active)
same,AC50,[2],2.64 µM (active)
same,outcome,[3],inactive
same,outcome,[4],inactive
same,AC50,[5],0.628 µM (active)
same,AC50,[6],3.16 µM (active)
same,outcome,BCL2L11 (gene 10018),inactive
same,AC50,[7],3.64 µM (active)
same,outcome,[8],inactive
CCCOC(=O)NCCCN(C)C,outcome,[1],inactive
same,outcome,[2],inactive
same,outcome,[3],inactive
same,outcome,[4],inactive
same,outcome,[5],inactive
same,outcome,[6],inactive
same,outcome,BCL2L11 (gene 10018),inactive
same,outcome,[7],inactive
same,outcome,[8],inactive
CCCN(CCC)c1c([N+](=O)[O-])cc(C(F)(F)F)c(N)c1[N+](=O)[O-],outcome,[1],inactive
same,outcome,[2],inactive
same,outcome,[3],inactive
same,outcome,[4],inactive
same,outcome,[5],inactive
same,AC50,[6],34.4 µM (active)
same,outcome,BCL2L11 (gene 10018),inactive
same,AC50,[7],50 µM (active)
same,outcome,[8],inactive
CN(C)C(=O)Nc1ccc(Cl)c(Cl)c1,outcome,[1],inactive
same,outcome,[2],inactive
same,outcome,[3],inactive
same,outcome,[4],inactive
same,outcome,[5],inactive
same,AC50,[6],50 µM (active)
same,outcome,BCL2L11 (gene 10018),inactive
same,outcome,[7],inactive
same,outcome,[8],inactive
